Source: PubChem BioAssay (EPA / NIEHS)
Activity calls are given as the source filed them. Rule for the calls: active = hit-call score of the fitted dose curve at least 0.9, where 1 is the maximum; inactive = score below 0.9.

What was measured:
[1] = molecular target: Bile acid receptor (Homo sapiens) (UniProt Q96RI1); assay: ATG_IR1_CIS: Attagene CIS-FACTORIAL HepG2 Assay for human Nuclear Receptor Subfamily 1 Group H Member 4 (NR1H4), IR1 submotif (AID 2282946); conditions: IR1 reporter transcription, actives raise or lower the signal
Bile acid receptor (Homo sapiens), sequence (Q96RI1 whole entry, looked up): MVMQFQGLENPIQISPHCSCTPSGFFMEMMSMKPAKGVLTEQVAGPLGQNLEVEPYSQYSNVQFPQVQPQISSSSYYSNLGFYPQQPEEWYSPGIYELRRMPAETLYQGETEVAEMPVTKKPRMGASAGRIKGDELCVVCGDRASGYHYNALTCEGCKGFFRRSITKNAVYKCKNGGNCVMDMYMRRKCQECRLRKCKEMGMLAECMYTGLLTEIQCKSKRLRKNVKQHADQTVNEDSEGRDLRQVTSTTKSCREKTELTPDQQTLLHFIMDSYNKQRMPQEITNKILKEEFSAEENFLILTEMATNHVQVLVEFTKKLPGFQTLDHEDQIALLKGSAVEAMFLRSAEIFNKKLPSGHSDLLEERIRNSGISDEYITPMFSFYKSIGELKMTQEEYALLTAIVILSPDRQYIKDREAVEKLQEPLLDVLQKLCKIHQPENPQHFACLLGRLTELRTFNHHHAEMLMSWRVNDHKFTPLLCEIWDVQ
Method in brief: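 Fluorescence of capillary-separated, HpaI-digested RT-PCR reporter products gave IR1-element mRNA induction in HepG2 cells 24 h after dosing. Endogenous transcription factors drove the cis-regulated reporters; activity was fitted bidirectionally against DMSO.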

[2] = ATG_GRE_CIS: Attagene CIS-FACTORIAL HepG2 Assay for human Glucocorticoid Response Elements (GRE) (AID 2282947); conditions: HepG2 GRE cis-reporter, Attagene multiplex mRNA; actives raise or lower the signal
Method in brief: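 Fluorescence intensity of reporter-specific cDNA fragments, separated by capillary electrophoresis, provides the signal. Constructs carry cis-regulating promoters in transiently transfected HepG2 liver cells; 24 h incubation; fitting is bidirectional against DMSO.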

[3] = ATG_ISRE_CIS: Attagene CIS-FACTORIAL HepG2 Assay for human Interferon Regulatory Factor 1 (IRF1) binding to an Interferon-Stimulated Response Element (ISRE) (AID 2282948); conditions: HepG2 ISRE cis-reporter (Attagene), mRNA transcription readout; actives raise or lower the signal
Method in brief: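 Endogenous transcription factor activity read as reporter transcript abundance via RT-PCR and capillary electrophoresis. HepG2 cells transiently transfected, 24 h chemical exposure. Gain or loss fitted against DMSO baseline.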

[4] = ATG_M_32_CIS: Attagene CIS-FACTORIAL HepG2 Assay for M32 Transcription Factor (Internal Marker) (AID 2282949); conditions: HepG2 Attagene cis-factorial M32 reporter, mRNA; actives raise or lower the signal;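 note: background control marker of the multiplexed CIS panel rather than a real target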
Method in brief: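 HepG2 transfectants (cis-regulated reporter transcription units) dosed 24 h. Reporter mRNA by RT-PCR plus CE, analysed as gain or loss relative to DMSO.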

[5] = ATG_M_06_CIS: Attagene CIS-FACTORIAL HepG2 Assay for M06 Transcription Factor (Internal Marker) (AID 2282950); conditions: HepG2 Attagene CIS-FACTORIAL M06 internal marker reporter; actives raise or lower the signal
Method in brief: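 HepG2 liver cells, 24 h exposure. Reporter transcripts from transfected cis-element constructs quantified by RT-PCR/capillary electrophoresis fluorescence. Bidirectional curve fit against DMSO.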

[6] = molecular target: Hypoxia-inducible factor 1-alpha (Homo sapiens) (UniProt Q16665); assay: ATG_HIF1a_CIS: Attagene CIS-FACTORIAL HepG2 Assay for human Hypoxia Inducible Factor 1 (HIF1A) (AID 2282951); conditions: HepG2 Attagene cis-factorial HIF1a reporter transcription; actives raise or lower the signal
Hypoxia-inducible factor 1-alpha (Homo sapiens), sequence (Q16665 whole entry, looked up): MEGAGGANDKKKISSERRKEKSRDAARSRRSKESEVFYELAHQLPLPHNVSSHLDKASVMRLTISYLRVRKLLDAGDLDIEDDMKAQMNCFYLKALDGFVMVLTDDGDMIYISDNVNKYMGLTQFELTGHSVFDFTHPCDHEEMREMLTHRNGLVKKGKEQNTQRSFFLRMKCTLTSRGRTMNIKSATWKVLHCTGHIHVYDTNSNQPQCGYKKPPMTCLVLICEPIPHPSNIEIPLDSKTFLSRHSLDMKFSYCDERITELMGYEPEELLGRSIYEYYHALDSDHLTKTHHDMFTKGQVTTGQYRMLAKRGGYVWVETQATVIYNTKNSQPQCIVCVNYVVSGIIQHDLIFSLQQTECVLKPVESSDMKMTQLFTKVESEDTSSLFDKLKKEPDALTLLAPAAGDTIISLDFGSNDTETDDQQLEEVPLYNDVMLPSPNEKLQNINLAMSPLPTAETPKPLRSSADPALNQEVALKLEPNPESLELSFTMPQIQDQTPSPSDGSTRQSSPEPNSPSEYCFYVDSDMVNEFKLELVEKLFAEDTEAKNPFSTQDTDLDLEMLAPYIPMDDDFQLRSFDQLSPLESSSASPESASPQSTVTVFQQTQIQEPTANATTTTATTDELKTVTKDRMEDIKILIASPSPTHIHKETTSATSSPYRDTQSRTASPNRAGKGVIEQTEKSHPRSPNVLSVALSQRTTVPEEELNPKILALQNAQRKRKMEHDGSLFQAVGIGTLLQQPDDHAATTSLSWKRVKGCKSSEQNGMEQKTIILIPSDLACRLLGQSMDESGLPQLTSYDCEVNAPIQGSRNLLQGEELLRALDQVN
Method in brief: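 After 24 h chemical exposure of reporter-transfected HepG2 cells, reporter cDNA was PCR-amplified, labelled by 6-FAM primer extension (2 min 95 C, 20 s 68 C, 10 min 72 C), HpaI-cut (2 h, 37 C) and analysed by CE.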

[7] = molecular target: Hepatocyte nuclear factor 6 (Homo sapiens) (UniProt Q9UBC0); assay: ATG_HNF6_CIS: Attagene CIS-FACTORIAL HepG2 Assay for human Hepatocyte Nuclear Factor 6 (HNF6) (AID 2282952); conditions: HepG2 Attagene cis-factorial HNF6 reporter transcription; actives raise or lower the signal
Hepatocyte nuclear factor 6 (Homo sapiens), sequence (Q9UBC0 whole entry, looked up, the tested form may be a part): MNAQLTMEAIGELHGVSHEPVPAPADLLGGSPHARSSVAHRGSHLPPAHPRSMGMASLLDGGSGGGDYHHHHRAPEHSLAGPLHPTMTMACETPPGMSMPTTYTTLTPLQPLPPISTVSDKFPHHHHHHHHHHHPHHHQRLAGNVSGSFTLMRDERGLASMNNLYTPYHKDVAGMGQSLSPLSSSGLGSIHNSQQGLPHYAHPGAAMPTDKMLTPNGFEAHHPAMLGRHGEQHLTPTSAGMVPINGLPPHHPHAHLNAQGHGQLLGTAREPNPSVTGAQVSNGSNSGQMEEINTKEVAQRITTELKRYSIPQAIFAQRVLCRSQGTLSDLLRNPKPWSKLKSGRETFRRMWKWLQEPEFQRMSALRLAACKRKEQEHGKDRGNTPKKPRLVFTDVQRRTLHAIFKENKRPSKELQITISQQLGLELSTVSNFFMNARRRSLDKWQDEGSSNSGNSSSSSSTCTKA
Method in brief: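 First, HepG2 cells were transfected with the multiplexed cis reporter library and dosed with chemical for 24 h. Next, RNA was reverse-transcribed, PCR-amplified and fluorescently labelled. Finally, HpaI-digested fragments were read by capillary electrophoresis.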

[8] = molecular target: Heat shock factor protein 1 (Homo sapiens) (UniProt Q00613); assay: ATG_HSE_CIS: Attagene CIS-FACTORIAL HepG2 Assay for human Heat Shock Transcription Factor 1 (HSE) (AID 2282953); conditions: HepG2 HSE cis-reporter, Attagene RNA transcription; actives raise or lower the signal
Heat shock factor protein 1 (Homo sapiens), sequence (Q00613 whole entry, looked up, the tested form may be a part): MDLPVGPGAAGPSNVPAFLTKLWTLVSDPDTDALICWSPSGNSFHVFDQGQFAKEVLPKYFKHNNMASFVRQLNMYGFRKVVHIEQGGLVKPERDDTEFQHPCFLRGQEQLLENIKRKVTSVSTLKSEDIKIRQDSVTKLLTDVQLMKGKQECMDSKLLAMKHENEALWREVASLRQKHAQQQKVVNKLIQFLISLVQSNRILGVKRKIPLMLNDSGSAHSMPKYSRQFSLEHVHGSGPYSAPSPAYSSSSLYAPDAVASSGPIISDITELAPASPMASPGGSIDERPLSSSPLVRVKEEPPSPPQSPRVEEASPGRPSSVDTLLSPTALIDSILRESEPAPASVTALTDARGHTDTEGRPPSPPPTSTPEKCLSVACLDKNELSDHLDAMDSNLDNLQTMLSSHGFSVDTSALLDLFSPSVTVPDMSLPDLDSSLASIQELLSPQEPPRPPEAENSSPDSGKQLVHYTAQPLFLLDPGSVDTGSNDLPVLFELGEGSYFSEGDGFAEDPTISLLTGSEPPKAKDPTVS
Method in brief: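 Endogenous transcription factor activity captured via cis-promoter reporter units transfected into HepG2; treatment lasted 24 h. Fluorescence intensity of reporter fragments analysed with bidirectional curve fitting, DMSO baseline.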

[9] = ATG_MRE_CIS: Attagene CIS-FACTORIAL HepG2 Assay for human Metal Responsive Element (MRE) (AID 2282954); conditions: HepG2 MRE cis-reporter transcription, Attagene multiplex; actives raise or lower the signal
Method in brief: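 Measured here is mRNA induction from an MRE cis-element reporter in HepG2 after 24 h, quantified by fluorescence of labelled RT-PCR products on capillary electrophoresis; gain- and loss-of-signal fits use DMSO as baseline.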

[10] = ATG_PBREM_CIS: Attagene CIS-FACTORIAL HepG2 Assay for human Phenobarbital-responsive Enhancer Module (PBREM) (AID 2282955); conditions: HepG2 PBREM cis-reporter, Attagene multiplexed transcription; actives raise or lower the signal
Method in brief: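 Measures endogenous factor action on a phenobarbital-responsive enhancer module. HepG2 transiently carrying cis reporters, 24 h treatment, mRNA read-out by RT-PCR plus capillary electrophoresis.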

Row | SMILES | outcome [1] | outcome [2] | outcome [3] | outcome [4] | outcome [5] | outcome [6] | outcome [7] | outcome [8] | outcome [9] | AC50 [8] | AC50 [9] | AC50 [1] | AC50 [2] | AC50 [6] | AC50 [7] | AC50 [10] | outcome [10] | AC50 [3]
1 | Nc1ccccc1[N+](=O)[O-] | inactive | inactive | inactive | inactive | inactive | inactive | inactive | inactive | inactive | – | – | – | – | – | – | – | – | –
2 | CCCCCCC(C)Nc1ccc(Nc2ccccc2)cc1 (centres undefined) | inactive | inactive | inactive | inactive | inactive | inactive | inactive | – | – | 60.8 µM (active) | 48.9 µM (active) | – | – | – | – | – | – | –
3 | CCCCN(CCCC)C(=O)N(CCCC)CCCC | – | – | inactive | inactive | inactive | – | – | – | – | 52.2 µM (active) | 8.86 µM (active) | 24.5 µM (active) | 48.3 µM (active) | 54.8 µM (active) | 53.7 µM (active) | 58.9 µM (active) | – | –
4 | CC(C)(C)OC(=O)c1ccc(O)cc1 | inactive | inactive | inactive | inactive | inactive | inactive | inactive | – | – | 159 µM (active) | 100 µM (active) | – | – | – | – | – | inactive | –
5 | CSc1c(Cl)c(Cl)c(Cl)c(Cl)c1Cl | – | inactive | – | inactive | inactive | inactive | inactive | inactive | – | – | 100 µM (active) | 5.76 µM (active) | – | – | – | – | – | 27.9 µM (active)
6 | FC(F)(F)COCC(F)(F)F | inactive | inactive | inactive | inactive | inactive | inactive | inactive | inactive | inactive | – | – | – | – | – | – | – | inactive | –
7 | CCC(Cl)C(Cl)C(Cl)CC(Cl)C(Cl)C(C)Cl (centres undefined) | – | inactive | inactive | inactive | inactive | inactive | inactive | inactive | – | – | 74 µM (active) | 10.5 µM (active) | – | – | – | – | – | –
8 | IC(I)I | inactive | inactive | inactive | inactive | inactive | inactive | inactive | inactive | inactive | – | – | – | – | – | – | – | – | –
9 | CC(=O)O[C@@H]1CC2CCC1(C)C2(C)C (some centres undefined) | inactive | inactive | inactive | inactive | inactive | inactive | inactive | inactive | – | – | – | – | – | – | – | – | – | –
10 | [Cl][Au]([Cl])[Cl] | inactive | inactive | inactive | inactive | inactive | inactive | inactive | inactive | inactive | – | – | – | – | – | – | – | – | –
11 | CCCC(O)C(O)CO (centres undefined) | inactive | inactive | inactive | inactive | inactive | inactive | inactive | inactive | inactive | – | – | – | – | – | – | – | – | –
12 | CC(=O)CC(=O)Nc1ccccc1 | inactive | inactive | inactive | inactive | inactive | – | inactive | inactive | inactive | – | – | – | – | 24.2 µM (active) | – | – | – | –
13 | CCCCCCCCCCCCCC(=O)OCC(O)CO (centres undefined) | inactive | inactive | inactive | inactive | inactive | inactive | inactive | inactive | inactive | – | – | – | – | – | – | – | inactive | –
14 | C=CC(=O)OCCCC | inactive | inactive | inactive | inactive | inactive | inactive | inactive | inactive | inactive | – | – | – | – | – | – | – | inactive | –
15 | COc1cccc(OC)c1O | inactive | inactive | inactive | inactive | inactive | inactive | inactive | inactive | inactive | – | – | – | – | – | – | – | inactive | –
16 | C=CC(C)C#N (centres undefined) | inactive | inactive | inactive | inactive | inactive | inactive | inactive | inactive | inactive | – | – | – | – | – | – | – | inactive | –
17 | CCc1cc(C(C)(C)C)c(O)c(C(C)(C)C)c1 | inactive | inactive | inactive | inactive | inactive | inactive | inactive | inactive | – | – | – | – | – | – | – | – | inactive | –
18 | COc1ccc(N)c([N+](=O)[O-])c1 | inactive | inactive | inactive | inactive | inactive | inactive | inactive | inactive | inactive | – | – | – | – | – | – | – | inactive | –
19 | ClC(c1ccccc1)(c1ccccc1)c1ccccc1 | inactive | inactive | inactive | inactive | inactive | inactive | inactive | inactive | inactive | – | – | – | – | – | – | – | inactive | –
20 | CCCC[P+](CCCC)(CCCC)CCCC | inactive | inactive | inactive | inactive | inactive | inactive | inactive | inactive | inactive | – | – | – | – | – | – | – | inactive | –
21 | CCCCCCCCCCCCS(=O)(=O)Cl | inactive | inactive | inactive | inactive | inactive | inactive | inactive | inactive | inactive | – | – | – | – | – | – | – | inactive | –
22 | COC(=O)c1ccc(OC)cc1 | inactive | inactive | inactive | inactive | inactive | inactive | inactive | inactive | inactive | – | – | – | – | – | – | – | inactive | –
23 | CCOC(=O)CN | inactive | inactive | inactive | inactive | inactive | inactive | inactive | inactive | inactive | – | – | – | – | – | – | – | inactive | –
24 | O=C1c2ccccc2C(=O)c2c(O)ccc(O)c21 | inactive | inactive | inactive | inactive | inactive | inactive | inactive | inactive | inactive | – | – | – | – | – | – | – | inactive | –
25 | CCCCCCCCC=CCCCCCCCC1=NCCN1CCO | – | inactive | – | inactive | inactive | inactive | inactive | inactive | inactive | – | – | 26.1 µM (active) | – | – | – | – | inactive | 189 µM (active)
26 | CC1(C)COCN1 | inactive | inactive | inactive | inactive | inactive | inactive | inactive | inactive | inactive | – | – | – | – | – | – | – | inactive | –
